From publication PMC7862700, “An all-to-all approach to the identification of sequence-specific readers for epigenetic DNA modifications on cytosine” come the findings set out here.

Holding throughout (assay): DAPPL (digital affinity profiling via proximity ligation, sequencing); 10 mM Tris-HCl pH 7.5, 50 mM NaCl, 1 mM DTT, 4% glycerol, room temperature, 30 min; GST-TFs on glutathione beads, 16-mer random dsDNA library, 0.1% formaldehyde crosslink after washing; high values mean tight binding
One assay concerns the target T1, FEV (Homo sapiens, UniProt Q99581 1-238).
T1 sequence: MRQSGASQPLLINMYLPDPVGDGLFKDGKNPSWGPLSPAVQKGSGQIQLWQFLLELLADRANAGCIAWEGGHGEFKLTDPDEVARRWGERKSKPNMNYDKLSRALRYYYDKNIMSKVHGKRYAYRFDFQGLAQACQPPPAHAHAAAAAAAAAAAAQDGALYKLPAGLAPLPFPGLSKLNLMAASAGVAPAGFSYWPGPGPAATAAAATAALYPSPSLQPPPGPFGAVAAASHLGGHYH
As to conditions: protein: recombinant; tags: N-terminal GST; dsDNA, one strand shown. The essentials: (§1)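 Human transcription factors carrying a GST fusion were produced in yeast, bound to glutathione beads, tagged with DNA barcodes and pooled together with a tag-only sample. Each pool was held with 200 nmole of a random double-stranded 16-mer DNA library in Tris/NaCl/DTT/glycerol buffer for 30 min at room temperature, then washed, crosslinked in 0.1% formaldehyde, proximity-ligated with BsaI/T4 ligase (1 h, 37 °C), PCR-amplified and sequenced on an Illumina NextSeq500. Binding signal is the read frequency of each hexamer for a given factor divided by its frequency in the tag-only sample.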

Another assay addresses ETV5 (Homo sapiens, UniProt P41161 1-510). The note with it: protein: recombinant; tags: N-terminal GST; dsDNA, one strand shown. The essentials:
as §1

The target of another assay is HSF1 (Homo sapiens, UniProt Q00613 1-529). The note with it: protein: recombinant; tags: N-terminal GST; chain copies: 3; dsDNA, one strand shown. The gist of the method: as §1
Chain of HSF1 (Q00613 whole entry): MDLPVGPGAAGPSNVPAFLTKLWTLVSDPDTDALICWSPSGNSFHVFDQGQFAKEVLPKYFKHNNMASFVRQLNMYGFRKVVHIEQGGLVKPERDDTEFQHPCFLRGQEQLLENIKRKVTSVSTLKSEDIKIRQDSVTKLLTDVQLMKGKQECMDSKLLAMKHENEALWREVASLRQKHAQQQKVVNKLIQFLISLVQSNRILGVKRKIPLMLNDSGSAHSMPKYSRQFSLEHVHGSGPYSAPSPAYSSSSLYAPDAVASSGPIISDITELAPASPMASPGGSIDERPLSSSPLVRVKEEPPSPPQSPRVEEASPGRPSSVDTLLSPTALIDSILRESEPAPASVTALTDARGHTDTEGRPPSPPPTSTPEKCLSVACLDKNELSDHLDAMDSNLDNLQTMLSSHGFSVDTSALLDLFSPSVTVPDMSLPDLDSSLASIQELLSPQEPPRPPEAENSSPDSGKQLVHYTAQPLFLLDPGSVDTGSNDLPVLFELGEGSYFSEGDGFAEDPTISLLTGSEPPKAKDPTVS
Another assay addresses T2, SPIC (Homo sapiens, UniProt Q8N5J4 1-248).
T2 sequence: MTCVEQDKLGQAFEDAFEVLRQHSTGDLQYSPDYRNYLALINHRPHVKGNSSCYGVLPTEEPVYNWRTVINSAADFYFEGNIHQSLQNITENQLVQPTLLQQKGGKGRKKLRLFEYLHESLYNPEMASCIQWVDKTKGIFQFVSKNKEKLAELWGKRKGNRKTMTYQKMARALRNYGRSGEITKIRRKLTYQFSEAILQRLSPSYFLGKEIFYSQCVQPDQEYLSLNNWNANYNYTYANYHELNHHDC
The note with it: protein: recombinant; tags: N-terminal GST; dsDNA, one strand shown. The gist of the method: as §1

A further assay deals with ELF4 (Homo sapiens, UniProt Q99607 1-663). The note with it: protein: recombinant; tags: N-terminal GST; dsDNA, one strand shown. The gist of the method: as §1
Chain of ELF4 (Q99607 whole entry): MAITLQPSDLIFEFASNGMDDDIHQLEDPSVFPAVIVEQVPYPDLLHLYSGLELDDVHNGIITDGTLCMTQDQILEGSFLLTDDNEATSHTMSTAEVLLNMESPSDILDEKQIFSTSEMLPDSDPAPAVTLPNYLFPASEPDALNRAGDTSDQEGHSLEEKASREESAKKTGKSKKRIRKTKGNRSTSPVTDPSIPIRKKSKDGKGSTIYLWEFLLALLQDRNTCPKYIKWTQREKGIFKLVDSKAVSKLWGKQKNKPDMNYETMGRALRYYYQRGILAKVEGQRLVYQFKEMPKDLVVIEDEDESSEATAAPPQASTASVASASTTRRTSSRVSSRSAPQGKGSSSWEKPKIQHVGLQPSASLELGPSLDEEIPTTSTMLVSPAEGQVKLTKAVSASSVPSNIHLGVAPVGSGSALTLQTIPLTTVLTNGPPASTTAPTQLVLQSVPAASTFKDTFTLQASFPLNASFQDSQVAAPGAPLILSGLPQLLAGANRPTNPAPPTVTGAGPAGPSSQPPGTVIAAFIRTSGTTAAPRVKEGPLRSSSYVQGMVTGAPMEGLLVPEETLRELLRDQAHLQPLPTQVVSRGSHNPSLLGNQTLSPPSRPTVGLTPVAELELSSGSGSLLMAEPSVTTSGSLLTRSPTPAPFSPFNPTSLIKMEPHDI
The target of the next assay is T3, ELK4 (Homo sapiens, UniProt P28324-2 1-405).
T3 sequence: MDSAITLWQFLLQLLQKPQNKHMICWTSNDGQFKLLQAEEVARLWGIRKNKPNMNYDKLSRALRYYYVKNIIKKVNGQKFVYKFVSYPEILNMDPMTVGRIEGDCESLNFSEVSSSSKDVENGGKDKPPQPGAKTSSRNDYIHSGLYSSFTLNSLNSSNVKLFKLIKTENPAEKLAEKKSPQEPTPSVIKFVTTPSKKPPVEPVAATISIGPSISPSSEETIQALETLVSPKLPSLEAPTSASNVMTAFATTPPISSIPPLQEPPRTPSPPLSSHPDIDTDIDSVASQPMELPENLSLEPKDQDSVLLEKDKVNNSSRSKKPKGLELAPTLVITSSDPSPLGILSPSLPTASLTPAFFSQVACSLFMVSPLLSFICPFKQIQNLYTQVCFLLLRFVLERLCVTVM
As to conditions: protein: recombinant; tags: N-terminal GST; dsDNA, one strand shown. The gist of the method: as §1

In the next assay the target is T4, ETV2 (Homo sapiens, UniProt O00321 1-342).
T4 sequence: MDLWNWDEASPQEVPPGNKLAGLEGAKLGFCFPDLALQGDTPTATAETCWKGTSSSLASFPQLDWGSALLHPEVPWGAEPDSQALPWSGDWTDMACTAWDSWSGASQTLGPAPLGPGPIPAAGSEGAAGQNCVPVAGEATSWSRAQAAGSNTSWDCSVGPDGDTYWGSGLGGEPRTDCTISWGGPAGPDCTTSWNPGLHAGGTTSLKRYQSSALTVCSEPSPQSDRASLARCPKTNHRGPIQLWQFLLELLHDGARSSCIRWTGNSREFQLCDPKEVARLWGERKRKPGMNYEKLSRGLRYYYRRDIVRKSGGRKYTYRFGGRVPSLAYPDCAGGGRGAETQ
As to conditions: protein: recombinant; tags: N-terminal GST; dsDNA, one strand shown. The essentials:
as §1

The target in the next assay is T5, ELF3 (Homo sapiens, UniProt P78545 1-371).
T5 sequence: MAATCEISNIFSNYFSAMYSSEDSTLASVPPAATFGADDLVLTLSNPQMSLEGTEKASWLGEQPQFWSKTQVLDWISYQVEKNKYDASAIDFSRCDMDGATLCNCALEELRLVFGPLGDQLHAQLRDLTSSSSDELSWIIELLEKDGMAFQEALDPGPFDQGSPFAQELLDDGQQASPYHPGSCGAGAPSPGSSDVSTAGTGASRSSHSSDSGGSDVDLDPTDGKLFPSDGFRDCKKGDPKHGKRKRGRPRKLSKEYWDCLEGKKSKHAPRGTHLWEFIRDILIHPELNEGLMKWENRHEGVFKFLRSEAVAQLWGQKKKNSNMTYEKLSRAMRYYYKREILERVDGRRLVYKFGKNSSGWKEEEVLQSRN
The note with it: protein: recombinant; tags: N-terminal GST; dsDNA, one strand shown. The essentials:
as §1

The next assay has as its target CRX (Homo sapiens, UniProt O43186 1-299). The note with it: protein: recombinant; tags: N-terminal GST; dsDNA, one strand shown. The gist of the method:
as §1

A further assay addresses ETV1 (Homo sapiens, UniProt P50549 1-477). The note with it: protein: recombinant; tags: N-terminal GST; dsDNA, one strand shown. The essentials: as §1
The target in the next assay is T6, ERF (Homo sapiens, UniProt P50548 1-548).
T6 sequence: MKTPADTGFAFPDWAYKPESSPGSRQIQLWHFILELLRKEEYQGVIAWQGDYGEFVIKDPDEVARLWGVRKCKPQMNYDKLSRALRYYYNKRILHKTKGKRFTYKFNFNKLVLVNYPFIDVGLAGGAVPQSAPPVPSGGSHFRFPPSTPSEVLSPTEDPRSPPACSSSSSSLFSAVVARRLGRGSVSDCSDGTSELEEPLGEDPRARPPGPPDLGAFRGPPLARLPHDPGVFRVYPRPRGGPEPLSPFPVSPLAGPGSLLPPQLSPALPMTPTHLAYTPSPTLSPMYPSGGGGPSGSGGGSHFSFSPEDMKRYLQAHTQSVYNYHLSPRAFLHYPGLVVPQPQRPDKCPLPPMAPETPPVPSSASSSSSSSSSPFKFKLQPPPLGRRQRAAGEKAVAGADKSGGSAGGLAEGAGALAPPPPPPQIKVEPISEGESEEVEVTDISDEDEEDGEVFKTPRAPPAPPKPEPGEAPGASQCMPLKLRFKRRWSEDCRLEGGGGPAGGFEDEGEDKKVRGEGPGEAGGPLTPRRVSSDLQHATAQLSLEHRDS
The note with it: protein: recombinant; tags: N-terminal GST; dsDNA, one strand shown. The essentials: as §1

The next assay has as its target T7, ETV3L (Homo sapiens, UniProt Q6ZN32 1-361).
T7 sequence: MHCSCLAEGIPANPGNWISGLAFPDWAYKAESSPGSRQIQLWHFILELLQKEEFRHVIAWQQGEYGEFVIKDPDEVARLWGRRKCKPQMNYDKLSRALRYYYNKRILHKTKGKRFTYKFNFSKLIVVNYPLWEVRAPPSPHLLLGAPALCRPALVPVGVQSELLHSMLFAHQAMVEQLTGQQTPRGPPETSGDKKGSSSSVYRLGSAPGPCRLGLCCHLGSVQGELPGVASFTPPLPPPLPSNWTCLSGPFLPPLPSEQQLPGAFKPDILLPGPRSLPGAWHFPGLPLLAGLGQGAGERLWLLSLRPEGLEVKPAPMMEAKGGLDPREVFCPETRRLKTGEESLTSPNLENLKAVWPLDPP
The note with it: protein: recombinant; tags: N-terminal GST; dsDNA, one strand shown. The essentials: as §1

For a further assay, the target named is T8, ETS2 (Homo sapiens, UniProt P15036 1-469).
T8 sequence: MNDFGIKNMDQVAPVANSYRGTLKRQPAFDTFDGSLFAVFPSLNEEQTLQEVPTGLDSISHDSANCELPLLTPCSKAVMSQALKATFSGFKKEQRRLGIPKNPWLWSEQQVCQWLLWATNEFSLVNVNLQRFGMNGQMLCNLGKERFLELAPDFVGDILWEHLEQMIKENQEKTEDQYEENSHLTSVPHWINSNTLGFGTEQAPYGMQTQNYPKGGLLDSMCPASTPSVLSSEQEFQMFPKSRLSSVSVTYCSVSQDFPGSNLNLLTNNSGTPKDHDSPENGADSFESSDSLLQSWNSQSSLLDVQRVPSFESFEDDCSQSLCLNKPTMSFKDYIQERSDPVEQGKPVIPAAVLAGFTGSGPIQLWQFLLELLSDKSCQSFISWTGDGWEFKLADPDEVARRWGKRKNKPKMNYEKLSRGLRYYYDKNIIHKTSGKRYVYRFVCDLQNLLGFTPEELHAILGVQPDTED
The note with it: protein: recombinant; tags: N-terminal GST; dsDNA, one strand shown. The essentials: as §1

The target of another assay is T9, SPDEF (Homo sapiens, UniProt O95238 1-335).
T9 sequence: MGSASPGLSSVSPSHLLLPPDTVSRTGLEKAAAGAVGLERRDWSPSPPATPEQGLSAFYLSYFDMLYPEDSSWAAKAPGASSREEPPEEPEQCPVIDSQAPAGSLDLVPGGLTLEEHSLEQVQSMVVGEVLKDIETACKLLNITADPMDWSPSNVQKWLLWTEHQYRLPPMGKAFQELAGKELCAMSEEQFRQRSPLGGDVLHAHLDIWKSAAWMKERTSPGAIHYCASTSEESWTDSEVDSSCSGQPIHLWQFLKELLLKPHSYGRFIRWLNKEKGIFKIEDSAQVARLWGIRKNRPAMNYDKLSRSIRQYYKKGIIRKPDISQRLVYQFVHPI
As to conditions: protein: recombinant; tags: N-terminal GST; dsDNA, one strand shown. The gist of the method:
as §1

In a further assay the target is T10, ETV7 (Homo sapiens, UniProt Q9Y603 1-341).
T10 sequence: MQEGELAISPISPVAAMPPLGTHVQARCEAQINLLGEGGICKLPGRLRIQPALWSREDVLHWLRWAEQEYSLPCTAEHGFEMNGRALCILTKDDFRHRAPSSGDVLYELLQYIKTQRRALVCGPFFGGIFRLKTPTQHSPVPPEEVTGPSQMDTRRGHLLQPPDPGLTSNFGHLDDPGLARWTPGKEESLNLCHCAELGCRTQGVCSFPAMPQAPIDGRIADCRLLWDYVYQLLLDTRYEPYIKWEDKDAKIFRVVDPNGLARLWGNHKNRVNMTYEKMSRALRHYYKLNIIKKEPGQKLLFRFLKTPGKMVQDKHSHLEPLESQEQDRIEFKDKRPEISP
As to conditions: protein: recombinant; tags: N-terminal GST; dsDNA, one strand shown. The gist of the method: as §1

For the next assay, the target named is T11, ELF5 (Homo sapiens, UniProt Q9UKW6-2 1-255).
T11 sequence: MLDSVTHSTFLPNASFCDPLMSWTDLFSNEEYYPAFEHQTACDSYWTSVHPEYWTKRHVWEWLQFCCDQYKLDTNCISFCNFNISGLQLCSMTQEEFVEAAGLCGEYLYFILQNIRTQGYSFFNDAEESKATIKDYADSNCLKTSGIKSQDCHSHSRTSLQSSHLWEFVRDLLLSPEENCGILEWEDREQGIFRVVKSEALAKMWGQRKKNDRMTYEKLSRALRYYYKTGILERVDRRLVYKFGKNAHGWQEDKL
The note with it: protein: recombinant; tags: N-terminal GST; dsDNA, one strand shown. The essentials: as §1

A further assay concerns the target T12, ETV3 (Homo sapiens, UniProt P41162-2 1-143).
T12 sequence: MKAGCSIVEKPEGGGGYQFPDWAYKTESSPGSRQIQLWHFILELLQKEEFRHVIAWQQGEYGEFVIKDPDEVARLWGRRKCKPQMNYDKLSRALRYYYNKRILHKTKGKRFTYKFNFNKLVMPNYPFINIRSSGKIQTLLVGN
The note with it: protein: recombinant; tags: N-terminal GST; dsDNA, one strand shown. The gist of the method: as §1

A further assay deals with ETV6 (Homo sapiens, UniProt P41212 1-452). As to conditions: protein: recombinant; tags: N-terminal GST; dsDNA, one strand shown. The gist of the method: as §1
Chain of ETV6 (P41212 whole entry): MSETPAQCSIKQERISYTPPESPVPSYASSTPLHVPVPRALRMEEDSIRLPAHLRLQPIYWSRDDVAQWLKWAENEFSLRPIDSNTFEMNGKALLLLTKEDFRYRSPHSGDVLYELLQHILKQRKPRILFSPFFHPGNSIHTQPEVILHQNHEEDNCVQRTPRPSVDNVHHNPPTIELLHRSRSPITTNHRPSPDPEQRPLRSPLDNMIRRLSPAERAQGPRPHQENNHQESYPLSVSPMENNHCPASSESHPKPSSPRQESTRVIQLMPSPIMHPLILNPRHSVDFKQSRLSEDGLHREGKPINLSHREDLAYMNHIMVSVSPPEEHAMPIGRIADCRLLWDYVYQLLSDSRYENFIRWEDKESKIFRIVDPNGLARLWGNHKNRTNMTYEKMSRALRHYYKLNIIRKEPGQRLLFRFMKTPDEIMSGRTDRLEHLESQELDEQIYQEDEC

Chain of ETV5 (P41161 whole entry): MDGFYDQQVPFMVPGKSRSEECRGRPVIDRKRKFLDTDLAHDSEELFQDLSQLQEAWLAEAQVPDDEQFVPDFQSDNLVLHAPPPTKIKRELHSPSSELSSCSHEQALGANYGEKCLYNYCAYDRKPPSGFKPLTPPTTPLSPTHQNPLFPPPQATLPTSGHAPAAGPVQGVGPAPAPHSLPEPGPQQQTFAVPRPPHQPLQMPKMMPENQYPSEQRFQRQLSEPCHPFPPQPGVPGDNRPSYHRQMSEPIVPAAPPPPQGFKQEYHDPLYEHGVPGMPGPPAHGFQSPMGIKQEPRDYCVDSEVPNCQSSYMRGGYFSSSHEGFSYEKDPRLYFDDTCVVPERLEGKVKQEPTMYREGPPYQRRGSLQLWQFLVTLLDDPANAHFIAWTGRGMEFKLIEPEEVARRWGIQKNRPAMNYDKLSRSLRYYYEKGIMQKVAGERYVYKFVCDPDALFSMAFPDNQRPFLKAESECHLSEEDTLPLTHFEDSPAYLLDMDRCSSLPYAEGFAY
Chain of ETV1 (P50549 whole entry): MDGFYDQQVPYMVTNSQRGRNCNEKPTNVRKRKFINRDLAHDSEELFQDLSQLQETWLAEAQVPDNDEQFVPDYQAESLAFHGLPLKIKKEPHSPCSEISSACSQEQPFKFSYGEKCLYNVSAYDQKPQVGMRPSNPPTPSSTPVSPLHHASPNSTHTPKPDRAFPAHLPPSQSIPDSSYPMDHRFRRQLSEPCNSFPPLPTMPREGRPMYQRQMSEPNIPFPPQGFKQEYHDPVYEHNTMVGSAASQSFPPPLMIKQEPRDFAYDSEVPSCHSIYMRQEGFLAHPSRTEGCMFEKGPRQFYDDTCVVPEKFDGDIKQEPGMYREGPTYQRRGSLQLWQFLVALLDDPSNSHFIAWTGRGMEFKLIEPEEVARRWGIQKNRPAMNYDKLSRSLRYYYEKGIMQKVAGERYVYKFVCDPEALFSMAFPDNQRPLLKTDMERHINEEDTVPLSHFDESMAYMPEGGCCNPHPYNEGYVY
Chain of CRX (O43186 whole entry): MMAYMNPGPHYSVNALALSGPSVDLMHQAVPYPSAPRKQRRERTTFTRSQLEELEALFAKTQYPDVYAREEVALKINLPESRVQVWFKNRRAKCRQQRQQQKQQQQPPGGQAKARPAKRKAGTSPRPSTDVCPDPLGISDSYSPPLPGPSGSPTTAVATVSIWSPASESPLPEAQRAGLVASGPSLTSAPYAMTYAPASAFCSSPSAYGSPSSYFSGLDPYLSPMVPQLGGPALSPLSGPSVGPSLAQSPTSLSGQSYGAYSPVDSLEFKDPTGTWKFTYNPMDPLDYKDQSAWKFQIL

Take ATGTTA: the binding signal with FEV was 1.13 fold enrichment (6-mer frequency, TF over GST control); in the assay with ETV5 it was 1.25 fold enrichment (6-mer frequency, TF over GST control); in the assay with HSF1 it was 1.12 fold enrichment (6-mer frequency, TF over GST control); with SPIC it was 1.28 fold enrichment (6-mer frequency, TF over GST control); in the assay with ELF4 it was 1.33 fold enrichment (6-mer frequency, TF over GST control); with ELK4, 1.23 fold enrichment (6-mer frequency, TF over GST control). Further, the binding signal was 1.24 fold enrichment (6-mer frequency, TF over GST control) in the assay with ETV2; 1.17 fold enrichment (6-mer frequency, TF over GST control) with ELF3; 1.31 fold enrichment (6-mer frequency, TF over GST control) with CRX; 1.3 fold enrichment (6-mer frequency, TF over GST control) with ETV1; 1.21 fold enrichment (6-mer frequency, TF over GST control) with ERF; 1.2 fold enrichment (6-mer frequency, TF over GST control) with ETV3L. In addition, the binding signal with ETS2 is 1.24 fold enrichment (6-mer frequency, TF over GST control); in the assay with SPDEF it was 1.26 fold enrichment (6-mer frequency, TF over GST control); with ETV7, 1.23 fold enrichment (6-mer frequency, TF over GST control); with ELF5, 1.21 fold enrichment (6-mer frequency, TF over GST control); with ETV3, 1.23 fold enrichment (6-mer frequency, TF over GST control); in the assay with ETV6, 1.28 fold enrichment (6-mer frequency, TF over GST control).
